Bioassay records from PubChem BioAssay.
Rows were chosen to be rich in hits. Some 19% of all compounds tested hit in one or more screens of this group.
SW480 rerep = induces DNA re-replication in SW480 colon adenocarcinoma cells; Potency, µM (titrated, usually from 46.1 µM), hits mostly activators; SW480 DNA re-replication, Hoechst DNA content imaging, 48 h; 340,000 compounds, 1.8% hits; further: nearly all actives have a fitted effect of over 55% in size
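Compounds, transferred as 23 nL by pin tool, were incubated with cells for 48 hr; DNA content per nucleus was then quantified by Hoechst staining and fluorescence plate imaging.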
BCR signal inh = chronic active BCR signaling inhibition; ABC-DLBCL IkBa-CBG/CBR reporter, luminescence ratio, 4 h; Potency, µM (top dose mostly 46.1 µM), most hits filed as inhibitors; 340,000 compounds, 0.05% hits; AID 493014; active means well fitted inhibition curve with a large enough effect in the signal ratio, with a control signal flat, not every such curve was filed as active; inconclusive means small, poorly fitted or top-dose-only effect, or effect the other way, or a change in a side signal; the % refers to the signal ratio
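Concentration-response series (up to 46 uM) were applied to TMD8 dual-reporter cells for 4 h at 37C with doxycycline. Green/red ratio, after filter-overlap correction, defined %Activity; red signal alone was normalised to basal cells and zero luminescence.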
TDP1 cell CPT = growth inhibition of DT40 Tdp1-/-;hTDP1 cells with camptothecin (screen for TDP1 inhibitors) | 420,000 compounds, 12% hits | chicken DT40 Tdp1-/-;hTDP1 cells + 20 nM CPT, ATP luminescence, 48 h | Potency, µM (highest dose often 46.2 µM), actives largely listed as inhibitors; further: nearly all actives have a fitted effect of over 55% in size
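Chicken DT40 Tdp1-/- cells complemented with human TDP1, 400 cells/well, exposed to compounds plus 20 nM camptothecin for at least 48 h at 37 C; viability read as ATP content by CellTiter-Glo luminescence.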
DT40 TDP1 no CPT = qHTS for Inhibitors of human tyrosyl-DNA phosphodiesterase 1 (TDP1): qHTS in cells in absence of CPT. DT40 Tdp1-/- hTDP1 cells, no CPT, ATP luminescence, 48 h. Potency, µM (titrated, usually from 46.2 µM), hits mostly inhibitors. 420,000 compounds, 15% hits; further: nearly all actives have a fitted effect of over 55% in size
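Chicken DT40 Tdp1-/- cells stably complemented with human TDP1 were seeded at 400 cells/well with DMSO in place of 20 nM camptothecin. After compound pinning, cells grew at least 48 hr at 37 °C; viability read by CellTiter-Glo luminescence.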
IL-1B inflam inh = inhibitors of inflammasome signaling (IL-1 beta secretion). THP-1 LPS/ATP IL-1B secretion, AlphaLISA, 16 h; stronger effect = lower value. activity change, % at 57.5 µM. 360,000 compounds, 4.7% hits; in the data active means activity change below about -50%; inconclusive means mostly about -30% to -49%
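THP-1 cells pretreated 1 hr with compounds (up to 57.5 uM final), then stimulated with LPS (250 ng/mL final) plus ATP (1.25 mM final); secreted IL-1B measured by AlphaLISA after 16 hr, decreased signal indicating inhibition.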
MCF10A rerep = inducers of DNA re-replication in MCF 10A breast cells. 350,000 compounds, 2.9% hits. Potency, µM (top dose mostly 46.1 µM), usual class: activators. MCF 10A DNA re-replication, Hoechst nuclear intensity, 48 h; further: nearly all actives have a fitted effect of over 50% in size
Numbers stand for hits; . = inactive; ? = inconclusive; / = not tested or not shown; [ ] = remark or other dose. Unless noted, the call rests on the fitted dose curve; in most records, active means well fitted curve in the direction sought with a large enough effect; inconclusive means small, poorly fitted or top-dose-only effect, or another doubt; inactive means no such curve, though single readings can be large; an effect the other way counts as inactive or inconclusive.

SMILES	SW480 rerep	BCR signal inh	TDP1 cell CPT	DT40 TDP1 no CPT	IL-1B inflam inh	MCF10A rerep
O=c1c(Cl)c(N2CCC3(CC2)OCCO3)cnn1C12CC3CC(CC(C3)C1)C2	.	.	?	13µM	.	.
COc1cc(NC(=O)c2cc3nc(-c4ccccc4)cc(-c4ccccc4)n3n2)c(OC)cc1Cl	/	/	.	.	/	/
COCc1cc(C)n(CC(=O)NCc2ccccc2)c(=O)c1C#N	18µM	.	?	.	.	.
CCCCC/C=C/C=C1/C(=O)C=C[C@@H]1C/C=C\CCCC(=O)O	/	/	.[4.12 µM]	.[4.12 µM]	/	/
Cc1cc(OC(C)C(=O)N2CCN(c3ccc(F)cc3)CC2)c2c(C)cc(=O)oc2c1 (centres undefined)	.	.	?	.	.	.
Cc1nc(SCC(=O)c2cc(C)n(C3CC3)c2C)c2ccccc2n1	/	/	8.2µM	7.3µM	.	/
C[C@@H]1CN([C@@H](C)CO)C(=O)c2cc(C#CC3CCCCC3)cnc2O[C@@H]1CN(C)S(=O)(=O)c1ccc(F)cc1	/	/	16µM	15µM	-53	/
CCN(c1ccccc1)S(=O)(=O)c1nnc(NC(=O)COc2cccc(C)c2)s1	/	/	.	.	/	/
CCOc1ccc(C2C(=O)N(C3CCCCCC3)CC(=O)N2CCC2=CCCCC2)cc1OC (centres undefined)	/	.	23µM	16µM	/	/
COc1ccc(OC)c(NC(=O)NCCc2c[nH]c3ccccc23)c1	.	?	.	.	.	.
O=C(Cc1ccc(N2CCNC2=O)cc1)N1CCCC(Nc2cccc(F)c2)C1 (centres undefined)	?	?	2.9µM	2.1µM	.	3.7µM
Cn1c(CSc2nc3ccccc3s2)nnc1SCC(=O)NCCCN1CCOCC1	.	.	.	.	.	.
CCOC(=O)C1C(=O)NC(C(=O)OCC)(C(=O)OCC)C1CC (centres undefined)	.	/	.	.	.	.
CC(=O)Nc1cccc(-c2ccnc3c2CC(C(=O)NCc2ccncc2)O3)c1 (centres undefined)	/	/	.	.	.	/
CCOc1ccc(-c2ccc(NS(=O)(=O)c3cc(C)c(C)cc3C)cc2)nn1	/	/	23µM	18µM	/	/
S=c1[nH]c(-c2ccccc2)cn1/N=C/c1cccs1	.	.	.	8.2µM	.	?
COc1cccc(C(=S)N2CCOCC2)c1OS(=O)(=O)c1ccc(Cl)cc1	?	.	?	?	.	.
O=C(CCNC(=O)c1ccc(Br)cc1)NCC1COc2ccccc2O1 (centres undefined)	.	?	?	.	.	.
Cn1cc([N+](=O)[O-])c(C(=O)Nc2ccc3nc(-c4ccccc4)[nH]c3c2)n1	?	?	?	18µM	.	.
O=C1c2ccccc2N2C(=O)c3ccccc3[C@H]2N1c1ccccc1	.	.	16µM	18µM	.	?
CCNC(=O)NC(=O)C(C)OC(=O)c1cccn1C (centres undefined)	.	.	.	.	.	.
CC(=O)c1ccc(NC(=O)NC2CCCCCCC2)cc1	.	.	?	.	-66	.
COc1ccc(-c2nc(CN3CCCC(C(=O)NC4CCCC4)C3)c(C)o2)cc1 (centres undefined)	.	.	?	?	?	.
O=C(CSc1nncn1-c1ccccc1F)NC1CC1	.	.	.	.	.	.
CC(=O)N1c2ccc(S(=O)(=O)N3CCC(C(=O)NCc4ccc(C)cc4)CC3)cc2CC1C (centres undefined)	.	.	?	.	.	.
SMILES	SW480 rerep	BCR signal inh	TDP1 cell CPT	DT40 TDP1 no CPT	IL-1B inflam inh	MCF10A rerep
COc1ccc(C(O)c2ncc(-c3ccccc3)[nH]2)c(OC)c1 (centres undefined)	/	/	.	.	.	/
CN(CC(=O)Nc1cc(S(=O)(=O)N2CCCC2)ccc1Cl)Cc1cccs1	?	.	?	16µM	.	.
CCOc1ccc(NC(=S)NC(=O)c2ccco2)cc1	.	.	.	29µM	.	.
CCOC(=O)c1c(S(=O)(=O)N2CCC(C(=O)Nc3ccc(C)cn3)CC2)c(C)n(C)c1C	/	.	.	.	/	/
O=[N+]([O-])c1ccc2c(c1)C=C/C2=C\c1ccc(C=S)cc1	/	/	?	11.2µM	/	/
CC(=O)N1CCc2cc(CNC(=O)Nc3cc(Cl)ccc3C)ccc21	/	/	.	.	/	/
Cc1nnc(NC(=O)c2ccc(S(=O)(=O)N3CCc4ccccc4C3)cc2)o1	.	.	?	?	.	.
COc1ccc(C[C@H]2CN3C(=NC[C@H]3Cc3ccccc3)N2CCNC(=O)c2ccc(C)c(Br)c2)cc1	.	?	21µM	15µM	-52	.
CSCCC(NC(=O)c1ccc(Cl)cc1Cl)C(=O)NCC(c1cccs1)N(C)C (centres undefined)	.	/	.	.	.	.
CCC(=O)c1ccc(OCc2ccccc2)c(OC)c1	.	?	.	?	.	.
CCCCOc1ccc(C(=O)NCC(=O)N2CC(C)CC(C)C2)cc1 (centres undefined)	.	.	?	?	.	.
CS(=O)(=O)N1CCN(C(=O)c2cc(-c3cccnc3)nc3ccc(Br)cc23)CC1	.	.	.	9.2µM	.	.
O=C(c1ccc2c(=O)n(CCc3ccccc3)c(=O)[nH]c2c1)N1CCN(C(=O)c2ccco2)CC1	/	/	13µM	11µM	/	/
COc1ccc(Cl)c(Cn2c(NCc3ccco3)nc3c2c(=O)n(C)c(=O)n3C)c1	.	.	4.61µM	3.66µM	.	.
Cc1ccc(S(C)(=O)=NS(=O)(=O)c2cccc3nsnc23)cc1 (centres undefined)	.	.	.	.	-53	.
COc1ccc(CNC(=O)CSc2nc(-c3ccccc3)cc(-c3cccs3)c2C#N)cc1	.	?	14.6µM	?	.	.
Cc1ccc(-c2cc(-c3ccccc3)nc(N/N=C/c3cccnc3)n2)cc1	?	/	29µM	?	.	9.2µM
O=C(NCc1cccs1)c1ccc2sc([C@@H]3O[C@H](CO)[C@H](O)[C@H](O)[C@H]3O)nc2c1	/	/	.	.	.	/
CCCOc1ccc(-c2nc(C#N)c(NCCCn3ccnc3)o2)cc1	.	.	?	18µM	?	?
COc1ccc(CN(C(=O)c2ccco2)c2ccccc2)cc1	.	.	?	?	.	.
C=CCc1cccc(/C=C/c2cc(=O)c3ccccc3[nH]2)c1O	.	.	7.3µM	7.3µM	.	.
Cc1cc(C)n(-c2nc(C)c(C)c(=O)n2CC(=O)Nc2cccc([N+](=O)[O-])c2)n1	/	.	?	16µM	/	/
C#CCOCCOCCOCCNc1nc(N2CCN(C(=O)CCCCCCCCCCNC(=O)[C@@H]([C@H](C)O)n3cc(C)nn3)CC2)nc(N2CCN(C(=O)CCCCCCCCCCNC(=O)[C@@H]([C@H](C)O)n3cc(C)nn3)CC2)n1	.	.	?	23µM	.	13µM
COc1cccc(CNC(=O)Cn2c(=O)cc(C(F)(F)F)c3c(C)nn(C)c32)c1OC	/	/	?	.	/	/
